Values joined by “and” are separate entries in the source; they are usually repeats but may differ in a detail not shown here. Equal entries are not always repeated. Records with an inconclusive call do not appear. Active and inactive are the calls of the source. Rule for the calls: active = hit-call score of the fitted dose curve at least 0.9, where 1 is the maximum; inconclusive = response in the unintended direction; inactive = score below 0.9.

The results in this text go back to PubChem BioAssay (EPA / NIEHS).

Estrogen receptor (Homo sapiens), sequence (P03372 whole entry, looked up): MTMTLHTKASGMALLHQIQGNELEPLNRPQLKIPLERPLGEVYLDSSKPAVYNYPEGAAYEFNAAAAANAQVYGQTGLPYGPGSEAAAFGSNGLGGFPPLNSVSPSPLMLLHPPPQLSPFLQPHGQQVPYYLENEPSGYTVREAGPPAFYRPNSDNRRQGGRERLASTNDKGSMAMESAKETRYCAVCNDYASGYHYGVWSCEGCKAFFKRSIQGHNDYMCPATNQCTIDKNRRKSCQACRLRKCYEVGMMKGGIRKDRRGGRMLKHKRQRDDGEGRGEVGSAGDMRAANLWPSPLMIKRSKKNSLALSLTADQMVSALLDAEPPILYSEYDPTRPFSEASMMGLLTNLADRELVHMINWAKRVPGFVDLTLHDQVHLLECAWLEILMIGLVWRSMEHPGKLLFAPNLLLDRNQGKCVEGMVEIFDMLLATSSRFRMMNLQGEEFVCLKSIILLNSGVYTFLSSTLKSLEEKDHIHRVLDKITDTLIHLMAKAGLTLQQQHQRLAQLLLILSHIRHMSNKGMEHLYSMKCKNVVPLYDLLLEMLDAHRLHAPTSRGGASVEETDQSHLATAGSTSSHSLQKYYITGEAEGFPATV

The assay concerns the target Estrogen receptor (Homo sapiens) (UniProt P03372). Description: ATG_hERa_XSP2: Attagene TRANS-FACTORIAL Multi-Species (XSP2) HepG2 Assay for human Estrogen Receptor (ERa) (AID 2283827). As for the experimental part: ATG_XSP2_multi-species_TRANS is a cell-based, multiplexed assay created by modifying the existing Attagene TRANS-FACTORIAL system to include a panel of nuclear receptors from some or all the following species: human (Homo sapiens), mouse (Mus musculus), frog (Xenopus laevis), zebrafish (Danio rerio), chicken (Gallus gallus), and turtle (Chrysemys picta). The ECOTOX-FACTORIAL format uses HepG2, a human liver cell line, with measurements taken at 24 hours after chemical dosing in a 24-well plate. Xsp2 included 3 nM 6-alpha-fluorotestosterone and 1.5 nM norgestrel to stimulate the androgen receptor.ATG_hERa_XSP2 is one of 29 assay components measured or calculated from the ATG_XSP2_multi-species_TRANS assay. It is designed to make measurements of mRNA induction, a form of inducible reporter, as detected with fluorescence intensity signals by Reverse transcription polymerase chain reaction (RT-PCR) and Capillary electrophoresis technology.The assay endpoint ATG_hERa_XSP2 was analyzed in the positive analysis fitting direction relative to DMSO as the negative control and baseline of activity. Using a type of inducible reporter, measures of mRNA for gain-of-signal activity can be used to understand the reporter gene at the transcription factor-level as they relate to the gene ER. Furthermore, this assay endpoint can be referred to as a primary readout, because this assay has produced multiple assay endpoints where this one serves a reporter gene function. To generalize the intended target to other relatable targets, this assay endpoint is annotated to the nuclear receptor intended target family, where the subfamily is steroidal.
Human liver HepG2 cells are transiently transfected with multiple reporter transcription units (MRTUs) in 6-well plates using FuGene 6 reagent (Roche; 3 ml FuGene/1 mg DNA). The MRTU constructs are regulated by a cis-regulating element (promoter). […] A major difference between the CIS and TRANS system is that in CIS activities of endogenous TFs are measured, whereas the TRANS assay evaluates changes in activities of exogenous, chimeric NR-Gal4 proteins. […] At the end of 24 hour incubation, total RNA was isolated using TriZol reagent (Invitrogen). The isolated RNA is then reverse-transcribed using oligo(dT) primer and Mo-MLV reverse transcriptase (Invitrogen) with DNAse I (Ambion) treatment for 30 min. The one-tenth of the produced cDNA was amplified by PCR using Taq DNA polymerase (Invitrogen) and two reporter sequence-specific primers. The PCR products were fluorescently labeled by primer extension with 6-arboxyfluorescein (6-FAM) 5'-labeled reporter sequence-specific primer (2 min at 95 C, 20 s at 68 C and 10 min at 72 C) and these products were digested with 5U of HpaI (New England Biolabs) for 2h at 37 C. The fragments were purified using Qiaquick PCR columns (Qiagen), analyzed on an ABI 3130xL genetic analyzer (Applied Biosystems) with peak positions identified by using a set of X-rhodamine (ROX)-labeled MapMarker1000 molecular weight standards (BioVentures). The raw capillary electrophoresis data was processed using Attagraph software (Attagene).
Turning to `CCC(=O)O[C@H]1CC[C@H]2[C@@H]3CCC4=CC(=O)CC[C@]4(C)[C@H]3CC[C@]12C`, the AC50 (in general, the concentration at which the activity in the assay is half-maximal) is 10.5 nM (active) and 7.8 nM (active). Turning to `CCOC(=O)C(O)(c1ccc(Cl)cc1)c1ccc(Cl)cc1`, the AC50 was 24.3 µM (active) and 33.4 µM (active).

`CC(C)(O)C(=O)Nc1ccc([N+](=O)[O-])c(C(F)(F)F)c1`: the AC50 is 100 µM (active).

Consider `c1cc2ccc3cccc4ccc(c1)c2c34`, for which the AC50 is 65.9 µM (active) and 19.8 µM (active). As to `Cc1cc(-c2ccc(N)c(C)c2)ccc1N`, the half-maximal activity concentration (AC50) is 3.66 µM (active) and 9.97 µM (active) and 9.48 µM (active). For the compound `CC(C)(c1ccccc1)c1ccc(O)cc1`, the AC50 was 0.726 µM (active). In the case of `CC(c1ccc(O)cc1)(c1ccc(O)cc1)c1ccc(O)cc1`, the compound was called inactive. Regarding `C[C@]12CCC(=O)C=C1CC[C@@H]1[C@@H]2CC[C@@]2(C)[C@H]1CC[C@]2(C)O`, the AC50 was 0.000744 µM (active). Still for that read-out and setting: with `ClC(Cl)=C(c1ccc(Cl)cc1)c1ccc(Cl)cc1` the figure was 5.03 µM (active). The same measure, in the same setting: with `C[C@]12CCC(=O)C=C1CC[C@@H]1[C@@H]2CC[C@]2(C)C(=O)CC[C@@H]12` the figure was 10.2 nM (active) and 16.5 nM (active).
